The text below walks through data of PubChem BioAssay (Tox21).

Test [1] is described as follows: qHTS assay to identify small molecule agonists of the progesterone receptor (PR) signaling pathway - cell viability counter screen (AID 1346799; calls by dose curve; also: nearly all actives have a fitted effect of over 45% in size). In a few lines:
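Counter screen for cytotoxicity: compound-treated PR-UAS-bla HEK293T cells (16 hr, 37C, 5% CO2) were assayed with CellTiter-Glo, luminescence measured after 30 min at room temperature.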
On the technique in general: In qHTS, concentration-response curves come from the screen itself.

Test [2] is described as follows: qHTS assay to identify small molecule antagonists of the TGF-beta/Smad signaling pathway - cell viability counter screen (AID 1346824). Also: nearly all actives have a fitted effect of over 50% in size. An outline of the steps: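 SBE-bla HEK 293T cells, incubated overnight, then compound plus 0.25 ng/mL TGF-beta1 (stock added) for 5 hr at 37 C. Viability was read in the same wells by CellTiter-Glo luminescence after 30 min at room temperature.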

Test [3] can be described thus: qHTS assay to identify small molecule agonists of the TGF-beta/Smad signaling pathway - cell viability counter screen (AID 1346829). Also: top concentration of the series differs between compounds; nearly all actives have a fitted effect of over 45% in size. An outline of the steps: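 Luminescence from CellTiter-Glo, read after a 30 min room-temperature incubation, gives cell viability of SBE-bla HEK 293T cells treated 5 hr with compounds at 37 C.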
The nature of test [4]: qHTS assay to identify small molecule agonists of the TGF-beta/Smad signaling pathway (AID 1346859; active = well fitted activation curve with a large enough effect in the signal ratio in the repeat runs, not every such curve was filed as active; the % refers to the signal ratio; also: series mostly up to about 77 µM). In a few lines: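 Smad-responsive beta-lactamase reporter cells (HEK 293T) received compounds from DMSO stocks after overnight attachment, were incubated 5 hr, then treated 2 hr with FRET substrate before dual-emission fluorescence measurement (405 nm excitation).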
Test [5] deals with Thyrotropin-releasing hormone receptor (Homo sapiens) (UniProt P34981). The test can be described thus: qHTS assay to identify small molecule antagonists of the thyrotropin-releasing hormone receptor (TRHR) signaling pathway (AID 1346877; active = well fitted inhibition curve with a large enough effect in the repeat runs, not every such curve was filed as active; also: series mostly up to about 51 µM). An outline of the steps: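 Intracellular calcium fluorescence, read kinetically every second over 3 min, reports TRH-evoked signalling in HEK293 cells carrying TRHR. Test compounds were added 5 min ahead of a 1 nM TRH challenge.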
Sequence of Thyrotropin-releasing hormone receptor (Homo sapiens) (P34981 whole entry, looked up): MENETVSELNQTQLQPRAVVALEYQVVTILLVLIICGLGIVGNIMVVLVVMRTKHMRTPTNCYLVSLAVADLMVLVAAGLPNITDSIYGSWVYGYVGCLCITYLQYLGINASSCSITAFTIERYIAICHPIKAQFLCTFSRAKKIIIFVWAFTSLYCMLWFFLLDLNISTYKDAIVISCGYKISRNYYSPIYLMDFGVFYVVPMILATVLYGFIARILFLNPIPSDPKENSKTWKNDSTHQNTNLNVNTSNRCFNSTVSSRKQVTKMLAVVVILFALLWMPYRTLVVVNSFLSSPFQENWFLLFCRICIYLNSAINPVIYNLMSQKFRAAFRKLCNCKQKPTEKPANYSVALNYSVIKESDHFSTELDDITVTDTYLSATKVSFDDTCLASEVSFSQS

A short description of test [6]: Human pregnane X receptor (PXR) small molecule agonists, qHTS cell viability counter screen (AID 1346977). Also: nearly all actives have a fitted effect of over 50% in size. In a few lines:
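Measures live-cell protease fluorescence (CellTiter-Fluor) in PXR-Luc HepG2 cells treated 24hr with compounds at 37C. Cells had 5hr to attach before pin transfer of DMSO solutions.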

Test [7] can be described thus: Caspase-3/7 induction in CHO-K1 cells by small molecules, qHTS cell viability counter screen (AID 1346979). Also: nearly all actives have a fitted effect of over 35% in size. Also: potency is read from the fitted curve at half-maximal effect. An outline of the steps:
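In the same wells as the caspase read, viability of compound-treated wild-type CHO-K1 cells was assessed using CellTiter-Fluor, added after 16hr at 37C and measured by fluorescence following 1hr further incubation.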

The target in test [8] is Thyrotropin-releasing hormone receptor (Homo sapiens) (UniProt P34981). Briefly: qHTS assay to identify small molecule agonists of the thyrotropin-releasing hormone receptor (TRHR) signaling pathway (AID 1346891; calls by dose curve;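 also: HEK293 cells expressing TRHR with calcium dye readout; series mostly up to about 58 µM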). An outline of the steps: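 Agonist-mode calcium mobilisation screen: TRHR-transfected HEK293 cells cultured overnight (18 h), dye-loaded for 2 h at 37 °C, exposed to compounds, and monitored by fluorescence for 3 min.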

A short description of test [9]: Caspase-3/7 induction in HepG2 cells by small molecules, qHTS assay (AID 1346978). Also: nearly all actives have a fitted effect of over 15% in size. An outline of the steps: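 Wild-type HepG2 cells, 2,000/well, settled 5 hr at 37 C and 5% CO2, then compound-treated for 17 hr; caspase-3/7 activity read by luminescent Caspase-Glo 3/7 after 30 min at room temperature.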

The structures appear in SMILES notation. A number with no mark means an inactive call. Inconclusive results are not listed. Activity calls are given as the source filed them. Unless noted, calls follow the shape of the dose curve; as a rule, active = well fitted curve in the direction sought with a large enough effect in the repeat runs; inconclusive = weak or mixed curves; inactive = no such curve, though single readings can be large; an effect the other way counts as inactive or inconclusive.
% is scaled to controls: 0 for no effect and ±100 for the full control effect.

As to `CC(C)(C)c1ccc(OC2CCCCC2O)cc1` (stereo unspecified), the Potency entry in test [1], in [2], in test [3], in [5] and in test [6] was “inactive” in each case. The result in [4] was inactive. In addition, the Potency in test [7] was 61.1 µM (active).

For the molecule `C=Cc1ccncc1`, the Potency entry in test [1], in [2], in [3], in [5], in test [8] and in test [6] was “inactive” each time. In addition, the Potency entry in test [9] and in test [7] was “inactive” each time. Also, the outcome in [4] was inactive.

Regarding `Nc1cc([N+](=O)[O-])cc(Cl)c1O`, the Potency result in [1], in test [2], in test [3], in [5], in [8] and in test [9] was “inactive” in each case. In addition, the molecule was called inactive in test [4].

Consider `NC(=O)C1CO1` (stereo unspecified), for which the Potency entry in [1], in [2], in test [3], in [5], in test [8] and in test [6] was “inactive” each time. Also, the Potency result in test [9] and in test [7] was “inactive” each time. Moreover, in [4], the call was inactive.

With `C=C(C)CCO`, the Potency result in test [1], in test [2], in test [3], in [5], in test [6] and in [9] was “inactive” in each case. For the same molecule, the Potency result in [7] is “inactive”. For the same molecule, the molecule was classed as inactive in test [4].

In the case of `CC(CC(C)(C)C)CC(C)(C)CC(C)(C)C` (stereo unspecified), the Potency result in test [1], in test [2], in test [3], in [5], in test [8] and in test [6] was “inactive” in each case. In addition, the Potency result in test [9] and in test [7] was “inactive” throughout. For the same molecule, the result in test [4] was inactive.

`NCc1ccco1`: the Potency entry in test [1], in test [2], in test [3], in test [5], in [8] and in [6] was “inactive” in each case. The Potency entry in test [9] and in test [7] was “inactive” in each case. Besides, the molecule was called inactive in [4].

`CCOc1nc(F)cc2nc(S(=O)(=O)Nc3c(Cl)cccc3C(=O)OC)nn12`: the Potency entry in test [1], in test [2], in [3], in [5], in test [6] and in test [9] was “inactive” each time. The Potency result in test [7] was “inactive”. Moreover, the molecule was classed as inactive in test [4].

Regarding `CCCCCCCCCCCCS(=O)(=O)Cl`, the activity change, negative = cytotoxicity was -21.2% [at 19 µM] in test [1], 19.7% [at 15.8 µM] in test [3], 2.87% [at 19 µM] in test [6] and 5.87% [at 19 µM] in test [7]. Further, the viability change, negative = cytotoxic in test [2] was -0.792% [at 15.8 µM]. The activation in [4] was 8.04% [at 15.8 µM]. For the same molecule, the activity, negative = inhibition in test [5] is -4.31% [at 10.5 µM]. In addition, the caspase activation in test [9] was -0.157% [at 19 µM].

For `Cc1ccc(C=O)cc1`, the Potency entry in [1], in test [3], in [5], in [8], in [6] and in test [9] was “inactive” each time. For the same molecule, in test [7], the Potency entry was “inactive”. In addition, the outcome in [4] was inactive.

Turning to `Clc1nc(C(Cl)(Cl)Cl)c(Cl)c(Cl)c1Cl`, the Potency result in test [1], in test [2], in [3], in test [5] and in test [8] was “inactive” throughout. For the same molecule, in [4], the molecule was classed as inactive. The Potency in test [7] is 30.6 µM (active).

With `CC(O)(c1ccc(Cl)cc1)c1ccc(Cl)cc1`, the Potency result in [1], in test [2], in test [3] and in [8] was “inactive” throughout. In addition, the outcome in test [4] was inactive.

Take `CCC(=O)OC/C=C(\C)CCC=C(C)C`: the Potency entry in test [1], in [2], in test [3], in test [5], in test [8] and in [6] was “inactive” throughout. For the same molecule, the Potency result in test [9] and in test [7] was “inactive” in each case. In [4], the result was inactive.

`N#CCCOCCC#N`: the Potency entry in test [1], in [2], in test [3], in test [5], in [8] and in [6] was “inactive” in each case. For the same molecule, the Potency entry in [9] and in test [7] was “inactive” each time. Moreover, the call in test [4] was inactive.

Consider `C=Cc1ccc(O)c(OC)c1`, for which the Potency result in test [1], in test [2], in [3], in test [5], in test [8] and in test [6] was “inactive” in each case. Further, the Potency entry in [9] and in test [7] was “inactive” in each case. In addition, in [4], the call was inactive.
